Experimental findings from ChEMBL document CHEMBL1157539, “Thousands of chemical starting points for antimalarial lead identification” (Nature, 2010) are described below.

What all share (format): functional
Assay [1] concerns Plasmodium falciparum. The experiment in a line: GSK_TCMDC: Inhibition of Plasmodium falciparum 3D7 in whole red blood cells, using parasite LDH activity as an index of growth. Test compounds present at 2uM.
In assay [2] the test system is Plasmodium falciparum. Description: GSK_TCMDC: Inhibition of Plasmodium falciparum Dd2 in whole red blood cells, using parasite LDH activity as an index of growth. Test compounds present at 2uM.
The test system of assay [3] is HepG2. Description: GSK_TCMDC: Percent inhibition of human HepG2 cell line. Test compounds present at 10uM.

As for `COc1ccc(C(=O)Nc2cc(Br)c3c(c2)CNCC3)cc1C(F)(F)F.Cl`, the figures for the Inhibition in assay [1], in assay [2] and in assay [3] were 90%, 4% and 13%, respectively.
Take `O=C(CCNc1ccnc(NCC2CCCCC2)n1)Nc1ccccc1.O=C(O)C(F)(F)F`: the Inhibition in assay [1] is listed as 95%; in assay [2] it was 48%; in assay [3], 55%.
The matching figures for `COc1cccc(C2C(C(=O)Nc3ccccc3)=C(C)N=c3sc(=Cc4ccc(O)cc4)c(=O)n32)c1` (stereo not given): 97%, 97% and 15%.
For the compound `Clc1ccc(Cc2nc3ccccc3[nH]2)cc1Cl`, the results for the Inhibition in assay [1], in assay [2] and in assay [3] were 98%, 2% and 5%, respectively.
On to `C(=NNc1nc2ccccc2[nH]1)c1ccccc1OCc1ccccc1`, for which the Inhibition in assay [1] is 100%; in assay [2], 90%; in assay [3] it was 15%.
Turning to `CCOC(=O)NC1=NC(C)(C)N(OCc2cccc3c2ccc2ccccc23)C(NC(=O)OCC)=N1`, the Inhibition came to 98% in assay [1], 3% in assay [2] and 3% in assay [3].
Regarding `COc1cc(C=CC(=O)N2CCN(Cc3cccc(C)c3)CC2)ccc1OCc1c(C)noc1C`, the Inhibition stood at 86% in assay [1], 95% in assay [2] and 8% in assay [3].
Consider `N#Cc1ccc2[nH]cc(C(=O)CCCCCN(Cc3ccccc3)Cc3ccccc3)c2c1`, for which the results for the Inhibition in assay [1], in assay [2] and in assay [3] were 93%, 97% and 10%, respectively.
With `Cl.N#Cc1ccc2c(c1)CCN(CCC1CCC(NC(=O)Nc3cnc4ccccc4c3)CC1)C2` (stereo not given), the Inhibition in assay [1] turned out to be 93%; in assay [2] it was 9%; in assay [3], 14%.
For the compound `COc1ccc(-c2ccc(NC(=O)c3ccc(Cl)cc3)cc2)cc1CN1CCNCC1.O=C(O)C(F)(F)F`, the figures for the Inhibition in assay [1], in assay [2] and in assay [3] were 99%, 24% and 14%, respectively.
With `COc1ccc(-c2cccc(NC(=O)c3cccc(C#N)c3)c2)cc1CN1CCN(C)CC1.O=C(O)C(F)(F)F`, the Inhibition was determined as 91% in assay [1], 16% in assay [2] and 25% in assay [3].
For the compound `CC1CN(c2ccc(C(=O)NCC3CC3)cc2NC(=O)OCc2ccccc2)CC(C)O1.O=C(O)C(F)(F)F` (stereo not given), the values for the Inhibition in assay [1], in assay [2] and in assay [3] were 91%, 76% and 0%, respectively.
Consider `O=C(NCC(CCN1CCC(c2c[nH]c3ccccc23)CC1)c1ccccc1)Nc1ccc(Cl)c(Cl)c1` (stereo not given), for which the Inhibition was 100% in assay [1], 53% in assay [2] and 46% in assay [3].
As to `CCOC(=O)c1cc(C(=O)NCCCCN2CCC(c3ccc4c(c3OC)CCCC4)CC2)ccc1-c1ccc(C(F)(F)F)cc1`, the Inhibition is reported as 100% in assay [1], 60% in assay [2] and 100% in assay [3].
Consider `CS(=O)(=O)CCNCc1nc(-c2ccc3c(Nc4ccc(Cl)cc4F)ccnc3c2)cs1`, for which the Inhibition in assay [1] was 88%; in assay [2], 28%; in assay [3], 19%.
Consider `Oc1ccc(-c2nc(-c3ccc4oc5ccc(-c6[nH]c(-c7ccc(O)cc7)nc6-c6ccccc6)cc5c4c3)c(-c3ccccc3)[nH]2)cc1`, for which the Inhibition was determined as 84% in assay [1], 71% in assay [2] and 0% in assay [3].
The corresponding values for `COc1cc(Nc2nccc(N3CCC(NC(=O)c4cc5ccccc5s4)C3)n2)cc(OC)c1OC` (stereo not given) are 96%, 50% and 2%.
The corresponding values for `COc1ccc2nc(C)cc(Nc3ccc(Cl)c(Cl)c3)c2c1` are 100%, 99% and 30%.
As for `CS(=O)(=O)NCCCNCc1ccc(-c2ccc(-c3nc4cc(F)ccc4[nH]3)s2)cc1.O=C(O)C(F)(F)F`, the Inhibition was 95% in assay [1], 30% in assay [2] and 23% in assay [3].
As for `COc1ccc(S(=O)(=O)N2CCCc3ccc(Br)cc32)cc1N1CCN(C(=O)C(Cl)(Cl)Cl)CC1`, the Inhibition in assay [1] stood at 97%; in assay [2], 93%; in assay [3], 23%.
The matching figures for `N#Cc1cccc(C(=O)NC2CCN(CCCCCNC(=O)/C=C/c3ccc(Cl)c(Cl)c3)CC2)c1`: 100%, 0% and 11%.
Regarding `CCCCCCn1c(Sc2ccc(C#N)c([N+](=O)[O-])c2)nnc1-c1cccc(Cl)c1`, the Inhibition in assay [1] stood at 96%; in assay [2], 90%; in assay [3] it was 17%.
Consider `CCN(CC)/C(=N/C(=N)Nc1ccc(Br)cc1)NCCCCCCN/C(=N\C(=N)Nc1ccc(Br)cc1)N(CC)CC`, for which the Inhibition in assay [1] was found to be 96%; in assay [2], 95%; in assay [3] it was 0%.
Turning to `CC(C)NCc1ccc(-c2ccc(NC(=O)c3ccc(C#N)cc3)cc2)cc1.O=C(O)C(F)(F)F`, the Inhibition in assay [1] is 90%; in assay [2], 0%; in assay [3], 23%.
The matching figures for `CS(=O)(=O)c1ccc(CCNCc2ccc(-c3ccc(CN(C(=O)C4CC(=O)c5ccccc54)C4Cc5ccccc5C4)cc3)nc2)cc1.O=C(O)C(F)(F)F` (stereo not given): 90%, 21% and 5%.
The matching figures for `CN1CCN(CCCN(Cc2ccc(-c3ccc(CNCCc4ccccc4)cc3)cc2)C(=O)c2cccs2)CC1.O=C(O)C(F)(F)F`: 98%, 78% and 32%.
On to `COc1ccc(NC(=O)c2ccc(-c3nc(-c4ccccc4)cs3)cc2)cc1N1CCN(C)CC1.O=C(O)C(=O)O`, for which the Inhibition is reported as 93% in assay [1], 13% in assay [2] and 17% in assay [3].
For the compound `CC(=O)c1ccc(S(=O)(=O)N2CCC(C(=O)Nc3ccccc3N3CCCC3)CC2)cc1`, the Inhibition in assay [1] turned out to be 95%; in assay [2], 99%; in assay [3] it was 0%.
The matching figures for `COc1ccc(C=C2SC(=O)N=C2Nc2ccccc2)c(OC)c1`: 91%, 89% and 51%.
For the compound `CC[C@H](C)CNC(=O)c1cncc(-c2ccc(CNC3CCCC3)cc2)c1.O=C(O)C(F)(F)F`, the Inhibition is listed as 97% in assay [1], 5% in assay [2] and 0% in assay [3].
The corresponding values for `CCCC(C(CC1CCC(C)CC1)C(=O)NC(CCCNc1ncccn1)C(=O)Nc1nccs1)N(O)C=O` (stereo not given) are 98%, 98% and 10%.
For the compound `COc1cc2ncnc(Nc3ccc(OCc4ccccc4)c(I)c3)c2cc1OC.Cl`, the Inhibition in assay [1] was 98%; in assay [2], 62%; in assay [3], 11%.
With `COc1ccc(CCNCC(O)COc2nccc3c(S(=O)(=O)N4CCCNCC4)cccc23)cc1OC.Cl` (stereo not given), the Inhibition is 96% in assay [1], 0% in assay [2] and 59% in assay [3].
`COc1ccc2[nH]c(C(=O)Nc3ccc4[nH]c(-c5ccccc5)nc4c3)cc2c1.O=C(O)C(F)(F)F`: the Inhibition in assay [1] came to 96%; in assay [2], 23%; in assay [3], 51%.
The matching figures for `COc1ccc(C2CC(c3ccccc3O)=NN2C(=O)c2ccco2)cc1OC` (stereo not given): 96%, 68% and 11%.
For the compound `Br.CC1(C)NC(=N)NC(=N)N1OCC=Cc1ccccc1`, the Inhibition in assay [1] is recorded as 94%; in assay [2] it was 96%; in assay [3] it was 62%.
`O=C(COc1cnc2ccccc2n1)Nc1ccccc1Sc1ccc(Cl)cc1`: the Inhibition in assay [1] stood at 100%; in assay [2], 100%; in assay [3], 6%.
With `CC(Cc1ccc(NC(=O)c2ccc(CNCCCCc3ccccc3)cc2)cc1)NCCc1cccc(Cl)c1.Cl` (stereo not given), the Inhibition was 100% in assay [1], 96% in assay [2] and 100% in assay [3].
As to `Cc1cccc2nc(-c3ccc(-c4ccc(NC(=O)NCc5cccc(F)c5)cc4)cc3)[nH]c12`, the results for the Inhibition in assay [1], in assay [2] and in assay [3] were 97%, 12% and 46%, respectively.
For `CCNc1cc(C(=O)N[C@@H](Cc2ccccc2)[C@H](O)CNC(C)(C)CCCC(C)C)cc(N2CCCC2=O)c1.O=CO`, the Inhibition in assay [1] is 100%; in assay [2], 81%; in assay [3] it was 0%.
As to `O=C(NC1CCN(CCN2CCC(c3cn(CCO)c4ccccc34)CC2)CC1)c1ccc(-c2ccc(C(F)(F)F)cc2)cc1`, the Inhibition in assay [1] worked out at 98%; in assay [2] it was 54%; in assay [3], 30%.
The corresponding values for `Cc1ccc(-c2ccc(NC(=O)N3CCc4cc(Br)c(N5CCN(C)CC5)cc43)cc2)cn1` are 80%, 16% and 86%.
Regarding `Br.CC(=O)CSC(C=Cc1ccc(N(C)C)cc1)=Nc1ccccc1`, the Inhibition in assay [1] is 81%; in assay [2] it was 42%; in assay [3] it was 38%.
With `O=C(/C=C/c1ccc(Cl)c(Cl)c1)NCCCCCN1CCCN(C(=O)Nc2ccc(Cl)c(C(F)(F)F)c2)CC1`, the Inhibition in assay [1] turned out to be 100%; in assay [2] it was 16%; in assay [3], 35%.
Turning to `COc1ccc(NC(=O)c2ccc3cc4ccccc4cc3c2)cc1N1CCN(C)CC1`, the Inhibition in assay [1] turned out to be 86%; in assay [2], 29%; in assay [3], 38%.
The matching figures for `COc1ccc(CN2CCCN(Cc3cccc(NC(=O)c4ccc(-c5ccccc5)cc4)c3)CC2)cc1.O=C(O)C(F)(F)F`: 94%, 24% and 37%.
In the case of `NC(=O)NC(=O)C=Cc1ccco1`, the Inhibition in assay [1] came out at 97%; in assay [2] it was 0%; in assay [3] it was 32%.
As to `CCCCCCCN1CC[C@@H](CCCc2ccnc3ccc(OCC4CCCNC4)cc23)[C@@H](CC)C1.Cl` (stereo not given in full), the Inhibition in assay [1] is 98%; in assay [2] it was 100%; in assay [3], 99%.
The corresponding values for `Cl.N=C(N)NN=Cc1ccc2c(ccc3ccccc32)c1` are 100%, 68% and 9%.
As to `CC(C)C1=C[C@H]2C[C@]3(C4OCCO4)[C@@H]4CC[C@@H](C)[C@H]4C[C@@]2(COCc2cccc(C#N)c2)[C@]13C(=O)OC(c1ccccc1)c1ccccc1`, the results for the Inhibition in assay [1], in assay [2] and in assay [3] were 88%, 92% and 0%, respectively.
For the compound `Cc1[nH]c(-c2ccc(F)cc2)cc1C(=O)NC1CCN(Cc2ccccc2)CC1`, the results for the Inhibition in assay [1], in assay [2] and in assay [3] were 84%, 9% and 6%, respectively.
Consider `O=C(Cc1ccc[n+]([O-])c1)Nc1cccc(-c2cccc(-c3nc4cc(C(F)(F)F)ccc4[nH]3)c2)c1`, for which the Inhibition in assay [1] is given as 92%; in assay [2], 99%; in assay [3], 41%.
As for `O=C(Nc1cccc(C(F)(F)F)c1)c1cc([N+](=O)[O-])cc2cn[nH]c12`, the figures for the Inhibition in assay [1], in assay [2] and in assay [3] were 100%, 69% and 60%, respectively.
For the compound `O=C(/C=C/c1ccc(Cl)c(Cl)c1)NCCCCCN1CCC(NC(=O)c2ccc(F)c(F)c2)CC1`, the Inhibition in assay [1] stood at 99%; in assay [2], 20%; in assay [3], 36%.
The corresponding values for `COc1ccc(-c2ccc(NC(=O)c3cccc(Cl)c3)cc2)cc1CNC(C)C.O=C(O)C(F)(F)F` are 100%, 88% and 26%.
With `COc1cc2nc(NCCCO)nc(Nc3ccc(Oc4ccccc4)cc3)c2cc1OC`, the Inhibition in assay [1] is 100%; in assay [2], 100%; in assay [3], 24%.
As to `Cc1sc(NC(=O)Cc2cccc(C(F)(F)F)c2)nc1-c1cccc(Cl)c1`, the Inhibition in assay [1] was 100%; in assay [2], 95%; in assay [3] it was 15%.
In the case of `COc1ccc2nccc([C@@H](O)CN3CCC(NC(=O)c4ccc(CN5CCN(c6cccc(C)c6)CC5C)cc4)CC3)c2c1` (stereo not given in full), the Inhibition is recorded as 97% in assay [1], 86% in assay [2] and 50% in assay [3].
On to `CC(C)CNCc1cccc(-c2cccc(CNCCCN3CCN(C)CC3)c2)c1.O=C(O)C(F)(F)F`, for which the Inhibition is 88% in assay [1], 7% in assay [2] and 5% in assay [3].
Regarding `COc1cccc(NC(=O)c2nc(N3CCN(c4ccncc4)CC3)ccc2Cl)c1.O=C(O)C(F)(F)F`, the Inhibition worked out at 97% in assay [1], 65% in assay [2] and 14% in assay [3].

As usually defined, the Inhibition is the change of the read-out against control, counted positive when it falls. Low readings indicate a response near the control, high ones a response far below the control.
